40 molecules from PubChem BioAssay (Tox21) can be followed below.

Records with an inconclusive call do not appear. Values without a mark were called inactive. Activity calls are given as the source filed them. Calls come from the whole dose curve.
% is set by controls: 0 for no effect and ±100 for the full control effect.

The nature of this assay: cAMP Responsive Elements (CRE) small molecule agonists, cell-based qHTS assay (AID 1963590). The settings on record: CRE-bla HEK293T, beta-lactamase FRET ratio, 3 h; series mostly up to 92.4 µM; activation: at the top concentration. From the text:
U.S. Tox21 Program National Center for Advancing Translational Sciences [NCATS] Division of Preclinical Innovation [DPI] U.S. Environmental Protection Agency [EPA] National Institutes of Environmental Health Sciences [NIEHS] National Toxicology Program [NTP] U.S. Food and Drug Administration [FDA] Tox21 Assay Overview: CREB (cyclic-AMP Responsive Element Binding Protein) is a cellular transcription factor. It binds to certain DNA sequences called cAMP Responsive Elements (CRE) and regulates the transcription of the genes. […] This cell line can be used to find agonists/antagonists of the cyclic AMP signaling pathway. The activation of the report gene under culture conditions can be detected by fluorescence intensity. This cell line has been used to screen the Tox21 10K compound library to identify agonists that induce oxidative stress.
Tox21 Assay Protocol Summary: CRE-bla Hek 293T cells were suspended in assay medium (DMEM containing 10% dialyzed FBS, 0.1 mM NEAA, 1 mM sodium pyruvate and 25 mM HEPES) and dispensed at 2,000 cells/5 uL /well into 1536-well black wall/clear bottom plates using a Multidrop Combi (ThermoFisher Scientific, Waltham, MA) dispenser. After the assay plates were incubated at 37 C/5% CO2 for 18 hrs, 23 nL of compounds dissolved in DMSO, positive controls or DMSO only was transferred to the assay plate by a pintool workstation (Kalypsys, San Diego, CA). After the plates were incubated at 37 C/5% CO2 for 3 hrs, 1 uL of LiveBLAzer B/G FRET substrate (Invitrogen, Carlsbad, CA) was added to each well using Bioraptr Flying Reagent Dispenser (FRD, Aurora Discovery, San Diego, CA). The plates were incubated at room temperature for 2 h.
Background: qHTS replaces the single test concentration by a dilution series.
On to `CC(Cl)C(C)Cl` (stereo not given), for which the “activation” value is -0.984%.
For the molecule `COCc1cnc(C2=NC(C)(C(C)C)C(=O)N2)c(C(=O)O)c1` (stereo not given), the “activation” value was -0.671%.
Still for that read-out and setting: the value for `ClC=C(Cl)Cl` was -0.769%; that for `O=C(C(Cl)(Cl)Cl)C(Cl)(Cl)Cl` was -0.062%; that for `O=P(O)(O)c1ccccc1` was -0.176%.
For `ClC1=C(Cl)C2(Cl)C(CBr)CC1(Cl)C2(Cl)Cl` (stereo not given), the Potency result is “inactive”.
As for `Nc1ccc(Sc2ccc(N)cc2)cc1`, the “activation” value was 1.64%.
Regarding `COP(=S)(OC)Oc1c(Cl)cc(C)cc1Cl`, the “activation” value was 8.58%.
Turning to `CC(=O)NNc1ccccc1`, the “activation” value is 0.219%.
`O=NN1CCN(N=O)CC1`: the “activation” value is 0.0384%.
For `NC(=O)CI`, the “activation” value was 0.136%.
On to `O=C(CCCN1CCC(n2c(=O)[nH]c3ccccc32)CC1)c1ccc(F)cc1`, for which the “activation” value is 5.83% [at 42.5 µM].
As for `CCCCc1ccccc1`, the “activation” value is 3.1%.
The same measure, in the same setting: the value for `CC(=O)[O-].CC(=O)[O-].O.O.[Cd+2]` was 7.44%; that for `CC1=C2C[C@H]3[C@@H](CC=C4C[C@@H](O)CC[C@@]43C)[C@@H]2CC[C@]12O[C@@H]1C[C@H](C)CN[C@H]1[C@H]2C` was 0.669% [at 42.5 µM].
On the same count and under the same terms, the value for `CCCOC(=O)Cc1ccc(OCC(=O)N(CC)CC)c(OC)c1` was 2.88% [at 42.5 µM].
Consider `CCCCCCCCc1ccc(O)cc1`, for which the “activation” value was 5.64%.
Regarding `CC(O)CCl` (stereo not given), the “activation” value was -0.177%.
As to `CC(C)(OO)c1ccccc1`, the “activation” value was 0.45%.
For the molecule `c1cncc([C@@H]2CCCCN2)c1`, the “activation” value was -0.0901%.
As for `CCNc1nc(NC(C)C(C)C)nc(SC)n1` (stereo not given), the “activation” value is 0.149%.
For `O=[N+]([O-])c1ccc2c3c(cccc13)CC2`, the “activation” value is 0.0554%.
Same read-out and setting: the value for `CCN(CC)C(=O)Cl` was 1.13%; that for `O=[N+]([O-])[O-].[Tl+]` was -2.18%; that for `CCCCCCC[CH2][Sn]([Cl])([Cl])[CH2]CCCCCCC` was -0.0852%.
Still for that read-out and setting: the value for `O=C(Cl)c1ccccc1F` was -2.2%; that for `CCOC(=O)C(Cl)C(C)=O` (stereo not given) was -0.0448%.
`NCC(CC(=O)O)c1ccc(Cl)cc1` (stereo not given): the activation was -1.8% [at 0.349 µM].
Same read-out and setting: the result for `NNCCO` reads -0.513%.
Turning to `C=CCN1CC[C@]23c4c5ccc(O)c4O[C@H]2C(=O)CC[C@@]3(O)[C@H]1C5`, the “activation” value was -0.673% [at 42.5 µM].
Turning to `Cc1cnc2c(C(=O)O)c(Cl)ccc2c1`, the “activation” value was 0.676%.
Same read-out and setting: the value for `O=[N+]([O-])c1ccc(CCl)cc1` was 0.21%.
`CN1C(=S)CN=C(c2ccccc2)c2cc(Cl)ccc21`: the “activation” value was 6.08% [at 42.5 µM].
`Cc1cc(OC(=O)N(C)C)nn1C(=O)N(C)C`: the “activation” value was 0.62%.
Regarding `NC(=O)c1ccc(N)nc1`, the “activation” value is -0.18%.
On the same count and under the same terms, the result for `CCN(CCO)CCn1c(Cc2ccccc2)nc2c1c(=O)n(C)c(=O)n2C` reads -0.427% [at 42.5 µM]; that for `COc1cc(CCN)cc(OC)c1OC`, 0.0515%; that for `CCOP(=S)(OCC)SCS(=O)(=O)CC`, 1.17%.
The same measure, in the same setting: the value for `CC(C)CC(N(C)C)C1(c2ccc(Cl)cc2)CCC1` (stereo not given) was 0.145% [at 42.5 µM].
With `Cc1nc(N)nc(N)n1`, the “activation” value was -0.0273%.
